In PubChem BioAssay AID1259343 (VanderVen Lab, College of Veterinary Medicine, Cornell …, 2017):
The campaign covered roughly 6,200 compounds. About 2,900 (47%) were called active. So high a share suggests a set chosen from earlier hits. Some of the results follow. A number with no mark means an inactive call. Rule as the data show it: active = inhibition above about 50%; inactive = the rest.

Assay: Mycobacterium tuberculosis growth inhibition, primary screen (AID 1259343)
Conditions: inhibition: at 10 µM, hits give high values; outcome: 10 uM
Work on `Cc1cc(Br)ccc1NCc1ccc(C#N)cc1` yielded an inhibition of 35.3%.
In the case of `Cc1noc(-c2ccc(C(=O)NCCC(C)C)cc2)n1`, the inhibition is reported as -1.14%.
For `CN(CCO)CC(O)Cn1c2ccc(Br)cc2c2cc(Br)ccc21` (configuration not stated), the inhibition was 69.2% (active).
`COc1cccc(-c2ccc(NC(=O)C3CCCN(Cc4nccs4)C3)cc2)c1` (configuration not stated) showed an inhibition of 48.2%.
In the case of `CCOC(=O)COc1ccc2c(=O)c(-c3ccc(Cl)cc3)c(C)oc2c1`, the inhibition is reported as 84% (active).
In the case of `CCOC(=O)c1c(C)[nH]c(C(=O)CSc2ncn[nH]2)c1C`, the inhibition is reported as -1.94%.
With `CCCCCCSC1=C(C#N)C2(CCCC2)C(C#N)C(=O)N1` (configuration not stated) the inhibition was “inactive”.
In the case of `CCOc1ccc(OCCCOc2ccc(I)cc2)cc1`, the inhibition is reported as 92.8% (active).
Work on `CCOc1ccc(OCCCOc2ccc([N+](=O)[O-])cc2)cc1` yielded an inhibition of 23%.
With `CC(=O)c1ccc(C(=O)N2CCC(C(=O)Nc3cccc(-c4ccco4)c3)CC2)s1` the inhibition was 92.1% (active).
Compound `COc1ccc(-c2cnoc2-c2ccc(OC)cc2O)cc1` has an inhibition of -32.9%.
In the case of `C=CC[P+](N(CCC)CCC)(N(CCC)CCC)N(CCC)CCC`, the inhibition is reported as 80% (active).
Compound `O=C(NCC1CCCc2ccccc21)c1ccccn1` (configuration not stated) has an inhibition of 3.26%.
`CN(CCCC1CCCC1)C(=O)c1cnon1` showed an inhibition of 12.9%.
For `CC(NC(=O)c1cc(Cl)ccn1)c1cccc(OC(F)F)c1` (configuration not stated), the inhibition was 70.3% (active).
In the case of `COc1ccc(CCC(=O)Nc2cc(C)nn2-c2nc(C)cc(=O)[nH]2)cc1`, the inhibition is reported as 101% (active).
Work on `Cc1ccc(-c2c(C)nn3c(NCc4cccnc4)cc(C)nc23)cc1` yielded an inhibition of 30.6%.
With `O=C(Nc1ccc(F)cc1F)C1CCN(C(=O)c2cccnc2)CC1` the inhibition was 85.7% (active).
For `Cc1ccc(CCC2CCN(C(=O)Nc3cccnc3)CC2)cc1`, the inhibition was 90.4% (active).
In the case of `COCCCN=C1NN=C(c2cc(C)n(Cc3ccco3)c2C)CS1`, the inhibition is reported as 63.8% (active).
For `Cc1cc(=O)[nH]c(-n2nc(-c3cccs3)cc2NC(=O)COc2ccccc2F)n1`, the inhibition was -30.7%.
For `CC(C)(C)c1nnc(NC(=O)c2cc(C(F)(F)F)cc(C(F)(F)F)c2)s1`, the inhibition was 96% (active).
In the case of `CC(O)c1cccc(OCc2ccc(S(=O)(=O)C(F)F)cc2)c1` (configuration not stated), the inhibition is reported as 88.2% (active).
Work on `Oc1ccc(-c2nc3cc(Cl)ccc3s2)cc1` yielded an inhibition of 36.2%.
In the case of `COc1ccc(C(=O)C=Cc2ccccc2Br)c(OC)c1`, the inhibition is reported as 23.5%.
For `Cc1cc(=O)[nH]c(-n2nc(-c3cccs3)cc2NC(=O)c2ccc(Br)o2)n1`, the inhibition was 97.5% (active).
For `COc1ccc(OCc2nc(C(=O)N3CCC3c3ccc(F)cc3)co2)cc1` (configuration not stated), the inhibition was 28.5%.
`CSCCCNC(=O)c1ccc(-c2ccc(F)cc2)s1` gave an inhibition of 2.44%.
For `CC(=O)Nc1ccc(NC(=O)Cn2nc(C)c([N+](=O)[O-])c2C)cc1`, the inhibition was 92.6% (active).
For `CCOC(C)c1nc(CSc2ncnc3c2cnn3C)cs1` (configuration not stated), the inhibition was 40%.
With `Cc1cc(=O)[nH]c(-n2nc(C3CC3)cc2NC(=O)C23CC4CC(CC(C4)C2)C3)n1` the inhibition was 99.1% (active).
Work on `OC(CN1CCCC1)Cn1c2ccc(Cl)cc2c2cc(Cl)ccc21` (configuration not stated) yielded an inhibition of -9.02%.
`Oc1ccc(Br)cc1-c1nc2cnccn2c1NC1CCCC1` gave an inhibition of 37.9%.
In the case of `CCOC(=O)/C=C/c1c([N+](=O)[O-])sc(Br)c1Br`, the inhibition is reported as 103% (active).
With `COc1cccc(C(CN2CCN(C(=O)C=C(C)C)CC2)OCc2cccc(Cl)c2)c1` (configuration not stated) the inhibition was -4.3%.
In the case of `COc1cccc(OCCCCOc2ccc3ccccc3c2)c1`, the inhibition is reported as 78.5% (active).
For `Cn1ccc(CC(=O)N2CCCC(C(=O)Nc3ccc(-c4ccco4)cc3)C2)c1` (configuration not stated), the inhibition was 84.1% (active).
`Cc1ccc(C(=O)NCC2CCCCC2)c(C2CCN(C(=O)c3ccccc3)CC2)n1` showed an inhibition of 31.2%.
`O=c1ccc(-c2cccc(Br)c2)nn1Cc1ccc(F)cc1` showed an inhibition of 8.75%.
With `CCCC1CC(=O)CC(=O)C1` the inhibition was -33.8%.
For `CCCCc1ccc(Nc2nnc(SCC(=O)NCC)s2)cc1`, the inhibition was 83.3% (active).
Compound `Nc1ccc(Cl)c(-c2nc3ccccc3o2)c1` has an inhibition of -33.1%.
For `CN(Cc1nc(COc2ccccc2)no1)CC1CCOCC1`, the inhibition was 29.5%.
For `Clc1ccc(Cc2noc(-c3cccs3)n2)c(Cl)c1`, the inhibition was 84.3% (active).
For `CCc1cc(=O)[nH]c(-n2nc(C)cc2NC(=O)C23CC4CC(CC(C4)C2)C3)n1`, the inhibition was 93.6% (active).
In the case of `Cc1c(C(=O)OCC(C)C)[nH]c2c1C(=O)CCC2`, the inhibition is reported as 60.5% (active).
In the case of `C=CCNC(=O)Cn1c(-n2nc(C)cc2C)nc2c(c1=O)CCCC2`, the inhibition is reported as 98% (active).
With `COc1cccc(-c2cc(C(=O)O)nc3cc(-c4ccc(Cl)cc4)nn23)c1` the inhibition was 59.4% (active).
For `Cc1nnc(NCCC23CC4CC(CC(C4)C2)C3)c(C#N)c1C`, the inhibition was 50.3% (active).
With `CN=c1scc(-c2cccc(Br)c2)n1N=Cc1ccncc1` the inhibition was 13.7%.
With `C=CCNc1nc(NCCCN2CCCC2=O)c2sc(-c3ccccc3)cc2n1` the inhibition was 24.9%.
Work on `Cc1csc(Nc2ccc(Cl)cc2)[n+]1-c1ccc(Cl)cc1` yielded an inhibition of 16%.
For `Cc1ccc(NS(=O)(=O)c2ccc(F)cc2[N+](=O)[O-])c(F)c1`, the inhibition was 50.2% (active).
`C=CCN1C(=O)NC(=O)/C(=C/c2ccc(OCc3ccccc3F)cc2)C1=O` gave an inhibition of 37.1%.
For `CC(Nc1ccc(C#N)cn1)c1ccccc1Br` (configuration not stated), the inhibition was 53% (active).
Compound `COc1cccc(-c2cnnc(NCCc3ccccc3F)n2)c1` has an inhibition of 19.2%.
For `O=S(=O)(Nc1nc2c(F)cc(F)cc2s1)c1ccc(F)cc1F`, the inhibition was 73.8% (active).
`c1ccc(N=c2scc(-c3ccccc3)n2CC2CCCO2)cc1` (configuration not stated) showed an inhibition of 20.4%.
With `CC(C)c1ccc(-n2[nH]nnc2=S)cc1` the inhibition was 70.6% (active).
`CCCCNC(=O)CSc1nnc(Nc2ccc(CC)cc2)s1` showed an inhibition of 45.2%.
In the case of `CCc1ccc(N2C(=O)C3N=NN(Cc4nc(-c5cccc(Cl)c5)oc4C)C3C2=O)cc1` (configuration not stated), the inhibition is reported as 83.4% (active).
For `COc1ccc2c(c1)OCC(Cc1ccc(OC)c(OC(C)=O)c1)C2=O` (configuration not stated), the inhibition was 96.6% (active).
In the case of `CN(CCC(O)c1ccccc1)C(=O)c1ccc(Cl)s1` (configuration not stated), the inhibition is reported as 13.2%.
With `C=C1N(C)c2cc([N+](=O)[O-])c(N)cc2C1(C)C` the inhibition was 64.8% (active).
Work on `O=C(c1cc(COc2ccc3c(c2)CCCC3)on1)N1CCC(c2ccncc2)CC1` yielded an inhibition of 36.6%.
With `c1ccc(-c2nc(Nc3ccc4c(c3)OCCO4)c3ccccc3n2)cc1` the inhibition was -17%.
Compound `CCc1c(C)sc2[nH]c(=S)n(C)c(=O)c12` has an inhibition of 24.5%.
